KDM5B inh: inhibitors of human KDM5B histone demethylase. actives 2.6% (n = 220,000). Q9UGL1. KDM5B demethylase, FDH-coupled NADH fluorescence (FDH is formaldehyde dehydrogenase). Potency, µM (titrated, usually from 57.7 µM), most hits filed as inhibitors; active = well fitted inhibition curve with a large enough effect; also: 0% is about no effect; nearly all actives have a fitted effect of over 70% in size
Target sequence (Q9UGL1 whole entry, looked up): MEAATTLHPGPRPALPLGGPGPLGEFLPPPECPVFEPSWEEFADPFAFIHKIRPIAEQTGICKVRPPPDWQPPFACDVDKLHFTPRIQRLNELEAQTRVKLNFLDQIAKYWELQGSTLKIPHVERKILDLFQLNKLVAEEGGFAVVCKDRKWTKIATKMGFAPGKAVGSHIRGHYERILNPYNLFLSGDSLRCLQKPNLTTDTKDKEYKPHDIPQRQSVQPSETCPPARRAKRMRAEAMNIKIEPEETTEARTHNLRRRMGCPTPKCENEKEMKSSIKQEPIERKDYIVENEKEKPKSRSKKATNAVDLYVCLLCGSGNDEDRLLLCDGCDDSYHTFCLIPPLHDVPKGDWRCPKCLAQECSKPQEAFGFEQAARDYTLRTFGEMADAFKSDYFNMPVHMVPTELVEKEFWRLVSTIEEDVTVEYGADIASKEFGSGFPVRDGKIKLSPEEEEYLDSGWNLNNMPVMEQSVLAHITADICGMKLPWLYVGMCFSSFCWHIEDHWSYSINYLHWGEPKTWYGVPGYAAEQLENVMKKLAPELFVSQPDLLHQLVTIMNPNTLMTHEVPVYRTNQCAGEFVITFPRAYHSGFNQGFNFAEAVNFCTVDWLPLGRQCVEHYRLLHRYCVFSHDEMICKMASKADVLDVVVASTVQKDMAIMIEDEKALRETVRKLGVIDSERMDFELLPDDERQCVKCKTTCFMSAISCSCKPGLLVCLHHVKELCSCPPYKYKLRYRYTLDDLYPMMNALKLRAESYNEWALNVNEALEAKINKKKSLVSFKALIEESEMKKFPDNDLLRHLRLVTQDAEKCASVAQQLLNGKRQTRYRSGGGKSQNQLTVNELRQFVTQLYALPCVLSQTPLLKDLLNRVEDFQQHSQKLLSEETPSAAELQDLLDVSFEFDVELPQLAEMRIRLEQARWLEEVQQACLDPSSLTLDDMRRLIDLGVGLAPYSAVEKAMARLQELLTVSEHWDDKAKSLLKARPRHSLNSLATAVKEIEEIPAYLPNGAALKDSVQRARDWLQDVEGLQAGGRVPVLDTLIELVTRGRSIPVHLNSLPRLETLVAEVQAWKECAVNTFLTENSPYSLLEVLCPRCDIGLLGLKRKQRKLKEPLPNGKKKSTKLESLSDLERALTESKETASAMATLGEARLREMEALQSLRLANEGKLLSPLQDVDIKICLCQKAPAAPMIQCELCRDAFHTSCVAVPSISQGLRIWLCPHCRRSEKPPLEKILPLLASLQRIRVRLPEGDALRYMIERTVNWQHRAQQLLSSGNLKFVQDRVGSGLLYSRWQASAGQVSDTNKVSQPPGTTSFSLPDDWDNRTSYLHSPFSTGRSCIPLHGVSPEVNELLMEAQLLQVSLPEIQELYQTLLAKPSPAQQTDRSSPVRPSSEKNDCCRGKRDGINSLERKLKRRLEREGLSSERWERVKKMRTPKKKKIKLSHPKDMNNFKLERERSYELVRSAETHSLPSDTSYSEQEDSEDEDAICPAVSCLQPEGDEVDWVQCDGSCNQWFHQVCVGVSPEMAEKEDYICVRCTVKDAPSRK
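Measured: NADH fluorescence change, 30 min, RT. System: KDM5BΔAP 200 nM final, H3K4me3 peptide, α-KG, Fe(II), ascorbate, NAD⁺ plus FDH, pH 7.5 HEPES. Compounds: titrated, 10 min pre-incubation with enzyme.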
The depositor's hits bear a star; i = inactive. This is one part of a sample in which hits are shown more often than they occur. Potency is read from the fitted curve at half-maximal effect.

SMILES	KDM5B inh
COc1ccc(CNC(=O)CS(=O)(=O)Cc2nc(-c3ccccc3C)oc2C)cc1	i
Cc1cc(S(=O)(=O)NCC(C)O)c(C)cc1Br (centres undefined)	i
CCOc1ccccc1C(=O)Nc1c(C(=O)N2CCN(C)CC2)oc2ccccc12	i
O=C1OC2(CN1CC1CCOCC1)CN(C(=O)c1ccc(Oc3ccccc3)cc1)C2	i
Fc1ccc(-c2ccnc3ncnn23)cc1	28.2µM*
O=C(O)c1ccc(-c2cccc(O)c2)cc1	i
CCn1cnc2c1c(=O)n(CC(=O)N1c3ccccc3CCC1C)c(=O)n2Cc1ccccc1 (centres undefined)	i
COc1cc(F)ccc1-c1cc(C(=O)NCc2c(C)cc(C)[nH]c2=O)c2c(c1)N(C(C)C)CCO2	31.6µM*
CCOC(=O)CNC(=O)Cc1ccc(OC)cc1	i
COc1ccc(CNC(=O)CCc2cccnc2)cc1OC	i
O=C(Cn1cc(I)c(=O)c(I)c1)N1CCCCC1	i
COc1ccc(C(C)=O)cc1CO/N=C/c1ccc(OCc2ccc(Cl)cc2)c(OC)c1	i
CN(C)c1ccc(CNC(=O)C2(c3ccc(NS(C)(=O)=O)cc3)CCCCC2)cc1	i
O=C(c1nc(-c2ccc(F)cc2)c2cnccn12)N1CCCC1	31.6µM*
COC(=O)c1cc(Br)ccc1NC(=O)c1ccc(OC)cc1	i
CN(C)CC(O)c1cc2n(n1)CCCN(C(=O)c1cccn1C1CC1)C2 (centres undefined)	i
COc1ccccc1N1CCN(C(=O)C(CC(C)C)NC(=O)C2CCCCC2)CC1 (centres undefined)	i
c1ccc(Sc2c(-c3ccccc3)cc3ccccn23)cc1	i
O=C(NCCN1CCN(C(=O)c2ccccc2)CC1)C(=O)Nc1ccccc1	i
CCOc1ccc(NC(=O)NC2CCN(c3nc4ccccc4s3)CC2)cc1	i
O=[S+]([O-])(c1ccc(Cl)cc1)c1nnn2c1nc(NCc1ccncc1)c1ccccc12	89.1µM*
CCOC(=O)N1CCC(N[C@@H]2CC[C@@H]2NC(=O)c2nc(C)oc2C)CC1	i
Cc1ccccc1CNC(=O)c1scnc1C	i
CCc1nc2c(NC(=O)c3ccc(F)c(Cl)c3)cccn2n1	25.1µM*
O=C(c1cc(-c2ccccc2F)cc2c1OCCN2Cc1cccnc1)N1CC(O)C1	39.8µM*
SMILES	KDM5B inh
O=C(NCCc1csc(-c2ccncc2)n1)C1CNCCO1 (centres undefined)	28.2µM*
CCCc1c(C)nc(Nc2nc(C)c3cc(OC)ccc3n2)[nH]c1=O	i
CC(=O)NC(NC(C)=O)c1ccncc1	i
N#Cc1cccc(C(=O)NC2CCCN(Cc3ccccc3)C2)c1 (centres undefined)	i
COc1ccccc1OCC(=O)Nc1ccc2c(c1)OCCO2	i
Cc1ccc2cc(CN3C[C@@H](CO)[C@H](c4nc(C)no4)C3)c(=O)[nH]c2c1	28.2µM*
CSc1ccc(CN2CCN(Cc3ccncc3)CC2)cc1	i
CCOC(=O)/C(C#N)=C/c1ccsc1C	i
Cc1c(-c2ccccc2F)[nH]c2ccc(CNC(=O)CN3CC(=O)NC3=O)cc12	28.2µM*
Cc1cccc(OCC(O)Cn2cnc3c2c(=O)n(C)c(=O)n3C)c1 (centres undefined)	i
COc1ccccc1CC(=O)N[C@@H]1CN(c2ncccn2)C[C@H]1CN(C)C	22.4µM*
Cc1cc(C(=O)NCc2ccc(Cl)cc2)n(-c2ccccc2)n1	i
O=C(O)c1ccc(CNCC(O)c2ccccc2)cc1 (centres undefined)	i
CCCNC(=O)c1nnn2cc(C)[nH]c(=O)c12	i
CC(C)c1nc2ccccc2n1CCNC(=O)CC[C@H]1NC(=O)c2ccccc2NC1=O	i
CCOc1ccc(C2C(C#N)=C(N)Oc3cc(C)n(Cc4cccnc4)c(=O)c32)cc1OCC (centres undefined)	i
O=C(NCCOc1ccccc1)c1nc2c(o1)CCN(Cc1ccsc1)CC2	i
O=C(NCC1CC1)C1CN(Cc2ccccc2)C(=O)N1 (centres undefined)	i
CC(C)(C)C(=O)NCCCC(=O)NCc1ccco1	i
CCCCn1c(N)c(N(C)C(=O)c2cc(-c3ccncc3)nc3ccccc23)c(=O)[nH]c1=O	i
CC(C)S(=O)(=O)N1CCC(Nc2cccnc2)C1 (centres undefined)	8.91µM*
COCC(=O)Nc1nc2c(s1)C[C@@H]1[C@](C)(CO)[C@H](O)CC[C@@]1(C)[C@@H]2CC(=O)NCc1ccc(OC)cc1	i
COc1ccc(NC(=O)c2ccc(S(=O)(=O)N3CCOCC3)o2)cc1	i
C#CCNC(=O)c1nc(-c2ccc(Cl)cc2)c2ccccn12	31.6µM*
O=C(Cn1ccn2nc(-c3ccc(F)cc3)c(CO)c2c1=O)Nc1ccccc1F	i
SMILES	KDM5B inh
CCOc1ccc2c(=O)c(-c3ccc(OC)cc3)c(C)oc2c1	i
COc1ccc(CN(C)C(=O)Cn2nnnc2CN2CCOCC2)c2cccnc12	22.4µM*
CN(C)c1cc(=O)c2ccnc(-c3cccc(CO)c3)c2o1	i
O=C(CCn1ccc2ccccc21)NC1CCCCCC1	i
CNC(=O)c1cc(-c2cnn(C)c2C)cc2c1OCCN2Cc1cccnc1	35.5µM*
O=C(c1ccc2ccccc2c1)N(Cc1ccccc1)C1CC1	i
COc1ccc(CNC[C@H]2Cn3c(-c4ccc(Cl)cc4)cnc3CO2)cc1	i
C=CCNc1oc(-c2ccco2)nc1S(=O)(=O)c1ccc2c(c1)OCCO2	i
Cc1ccc(C(=O)NCCc2nnc3ccc(N4CCCC4)nn23)cc1	i
Cc1ccc(Nc2ncncc2-c2nc(-c3ccccc3)no2)c(Cl)c1	i
Cc1ccc(Cc2c(C)nc3nc(CC(=O)Nc4ccc(F)cc4)nn3c2C)cc1	i
O=C(Nc1ccccc1)c1sc(NC2CCCCC2)nc1-c1ccc([N+](=O)[O-])cc1	i
CCOc1ccc(C(=O)Nc2ccc3sc(NC(=O)C(C)C)nc3c2)cc1	i
Cc1ccc(CNC(=S)Nc2ccccc2Cl)cc1	i
CC(C)(C)C(=O)/C=c1/[nH]c(=O)/c(=C/c2ccc(C(F)(F)F)cc2)s1	i
CC(NC(=O)c1ccc(F)cc1)c1cccc(NS(C)(=O)=O)c1 (centres undefined)	i
CCOc1ccc(-c2nc(NC(=O)c3cc(OC)c(OC)c(OC)c3)sc2C)cc1	i
CC#CCn1cc2c3c(cccc31)[C@H](CC(C)C)N[C@H](C(=O)NCCOC)C2	i
O=C(c1cccc(Cl)c1)N1C[C@@H](CO)[C@H](c2ccccn2)C1	i
O=C(NCCc1ccccc1)c1ccc2c(c1)CCN2S(=O)(=O)c1ccc(Cl)cc1	i
CC(C)n1nc(C(=O)NCC2CCOC2)c2ccccc2c1=O (centres undefined)	i
